Source: PubChem (The Scripps Research Institute Molecular Screening Center)
Compounds with a hit are over-represented: about 0.9% of the library has one in this group of screens.
PPARg SRC2 recr – agonists of SRC-2 recruitment by human PPARgamma | activation, % at 8 µM | 0.34% of 200,000 active | P37231 | PPARgamma LBD-SRC-2 recruitment, biochemical
Target sequence (P37231 whole entry, looked up, the tested form may be a part): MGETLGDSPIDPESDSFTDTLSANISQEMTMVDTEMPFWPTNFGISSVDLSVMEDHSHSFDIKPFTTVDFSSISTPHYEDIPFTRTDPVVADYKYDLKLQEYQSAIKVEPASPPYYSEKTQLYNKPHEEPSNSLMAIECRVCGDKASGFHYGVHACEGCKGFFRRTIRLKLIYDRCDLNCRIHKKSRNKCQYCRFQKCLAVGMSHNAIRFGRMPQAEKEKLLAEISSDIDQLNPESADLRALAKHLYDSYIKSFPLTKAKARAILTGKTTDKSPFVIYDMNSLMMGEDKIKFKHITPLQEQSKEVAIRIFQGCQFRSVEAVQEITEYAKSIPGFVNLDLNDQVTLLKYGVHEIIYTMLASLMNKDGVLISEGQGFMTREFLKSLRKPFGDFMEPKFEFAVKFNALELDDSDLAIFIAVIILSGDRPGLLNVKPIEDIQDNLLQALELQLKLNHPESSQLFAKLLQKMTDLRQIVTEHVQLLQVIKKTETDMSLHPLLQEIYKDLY
SRC1 TRFRET art – TR-FRET artefact, counter-screen to PPARgamma/SRC-1 agonist assay; AID 1051; 0.34% of 99,000 active; TR-FRET detection artefact counter-screen, emission ratio; hits give high values; TR-FRET ratio at 8 µM; in the data active = TR-FRET ratio above about 2300
PPARg SRC-3 ag – promotes SRC-3 coactivator recruitment by human PPARgamma. biochemical PPARgamma/SRC-3 coactivator recruitment assay. activation, % at 8 µM. 0.26% of 200,000 active; in the data active = activation above about 23%
PPARg SRC1 recr – PPARgamma-driven SRC-1 recruitment agonism | P37231 | PPARgamma-SRC-1 coactivator recruitment biochemical assay | activation, % at 8 µM | 0.41% of 200,000 active | AID 631; in the data active = activation above about 19%
SRC3 TRFRET art – counter-screen for PPARgamma SRC-3 recruitment agonists: TR-FRET artefact. PPARgamma/SRC-3 format; hits give high values. TR-FRET ratio at 8 µM. 0.39% of 99,000 active. AID 1048; in the data active = TR-FRET ratio above about 2000
SRC2 TRFRET art – flags TR-FRET format artefacts in PPARgamma SRC-2 recruitment agonist screen | TR-FRET artefact counter-screen; hits give high values | TR-FRET ratio at 8 µM | 0.4% of 200,000 active | AID 1049; in the data active = TR-FRET ratio above about 2000
PPARg SRC2 ag – confirmation of agonists of SRC-2 recruitment by human PPARgamma | activation, % at 8 µM | shares compounds with PPARg SRC-3 ag | 52% of 790 active | biochemical SRC-2 recruitment by PPARgamma | AID 1297
PPARg SRC1 ag – human PPARgamma SRC-1 recruitment agonism, confirmation | shares compounds with PPARg SRC-3 ag | PPARgamma–SRC-1 coactivator recruitment biochemical assay | activation, % at 8 µM | 43% of 790 active | AID 1300; in the data active = activation above about 20%
PPARg SRC3 ag – confirmation of agonists of SRC-3 recruitment by human PPARgamma | activation, % at 8 µM | shares compounds with PPARg SRC-3 ag | biochemical PPARgamma-SRC-3 coactivator recruitment, agonist mode | AID 1301 | 29% of 790 active; in the data active = activation above about 24%
Numbers stand for hits; – = inactive; · = no result shown. Rule as the data show it, unless noted: active = activation above about 22%; inactive = the rest.

SMILES | PPARg SRC2 recr | SRC1 TRFRET art | PPARg SRC-3 ag | PPARg SRC1 recr | SRC3 TRFRET art | SRC2 TRFRET art | PPARg SRC2 ag | PPARg SRC1 ag | PPARg SRC3 ag
Cc1ccc(C=Nc2ccc(N(C)C)cc2)o1 | 101.6 | · | 101.9 | 65.2 | · | 3126 | – | – | –
COc1ccc(NC(=O)CSc2c3c(nc4ccccc24)CCCC3)c(OC)c1 | 27.4 | – | – | 25.6 | – | 1985 | 25.8 | – | –
Cc1sc(NC(=O)Cc2ccc3c(c2)OCO3)nc1-c1ccc2c(c1)CCN2C(=O)c1cccc(F)c1 | – | – | – | – | – | – | · | · | ·
Brc1cc(Br)c2nc(-c3cccs3)ccc2c1 | 45.5 | · | 51.8 | 23.3 | · | 2365 | 36.5 | 23.6 | –
C=CCOc1ccc(C2C(C(=O)c3ccco3)=C(O)C(=O)N2c2nnc(C)s2)cc1 (stereo unspecified) | 25.0 | – | – | – | – | 2019 | 25.8 | 24.0 | –
Cc1cc2occ(CC(=O)OCC(=O)Nc3sc4c(c3C#N)CCC(C)C4)c2cc1C (stereo unspecified) | – | – | – | – | – | – | · | · | ·
COc1ccc(OC)c(CC(NC(C)=O)C(=O)NC2CCN(c3nc(OC)nc(OC)n3)CC2)c1 (stereo unspecified) | – | – | – | – | – | – | · | · | ·
COc1cccc(NC(=O)COC(=O)c2ccc(F)cc2F)c1 | – | – | – | – | – | – | · | · | ·
Cc1ccc(/C=C/C(=O)Nc2ccc(N(C)C)cc2)o1 | 25 | – | – | 25 | – | – | – | – | –
Fc1ccc(-c2n[nH]c(=S)c3ccccc23)cc1 | – | – | – | – | – | – | · | · | ·
CCN=C1SC(CC(=O)NC(C)c2ccccc2)C(=O)N1CC (stereo unspecified) | – | – | – | – | – | – | · | · | ·
COc1ccc(C(CC(=O)Nc2ccc(Cl)cc2F)NC(=O)C(F)(F)F)cc1 (stereo unspecified) | – | · | – | 18.7 | · | – | – | – | –
COc1cc2oc(=O)c(Br)c(C)c2c(OC)c1OC | 46.5 | · | 62.4 | 41.4 | · | 2553 | 40.4 | 33.6 | 24.3
O=C(Nc1cccc(NC(=O)c2ccc(Br)o2)n1)c1ccc(Br)o1 | – | · | – | 19.1 | · | – | – | – | –
N#Cc1nnn(-c2ccc(Cl)cc2)c1N | – | – | – | – | – | – | · | · | ·
COc1ccccc1Nc1nc2ccccc2[nH]1 | – | · | 26.6 | – | · | – | – | – | –
NC(=O)c1ccsc1NC(=O)c1coc2ccccc2c1=O | – | – | – | – | – | – | · | · | ·
COc1ccc(Nc2cnn(-c3nc4ccccc4s3)c(=O)c2Cl)cc1 | – | – | – | – | – | – | · | · | ·
O=C(Nc1cccnc1)c1sc(Nc2ccccc2)nc1-c1ccccc1 | 55.5 | 3708 | 42.0 | 48.3 | 3330 | 2618 | 78.8 | 59.4 | 53.6
COc1ccc2cc(C(c3nnnn3C3CCCC3)N3CCOCC3)c3nnnn3c2c1 (stereo unspecified) | – | – | – | – | – | – | · | · | ·
O=C(Sc1nnc(-c2ccccc2)o1)N1c2ccccc2Sc2ccccc21 | 31 | · | – | – | · | – | 48 | 34 | 33
O=C(Nc1ccccc1F)Nc1cc(S(=O)(=O)N2CCOCC2)ccc1N1CCCC1 | – | – | – | – | – | – | · | · | ·
O=C(Nc1nc(-c2ccncc2)cs1)c1ccc(S(=O)(=O)N2CCOCC2)cc1 | – | · | – | – | · | – | · | · | ·
COC(=O)c1cc(Br)c(=O)n(-c2nccs2)c1 | 56.6 | · | 73.6 | 37.0 | · | 2990 | 22.4 | – | –
CCn1c(=O)n(CCOC)c(=O)c2c3c(sc21)CCCC3 | – | · | – | – | · | – | · | · | ·
SMILES | PPARg SRC2 recr | SRC1 TRFRET art | PPARg SRC-3 ag | PPARg SRC1 recr | SRC3 TRFRET art | SRC2 TRFRET art | PPARg SRC2 ag | PPARg SRC1 ag | PPARg SRC3 ag
C=CCN(c1ccccc1C(=O)O)S(=O)(=O)c1ccc(C)cc1 | – | – | – | – | – | – | · | · | ·
Cc1cc(C(=O)OCC(=O)c2ccc3c(c2)OCCO3)c(C)o1 | – | · | – | – | · | – | · | · | ·
O=C(O)c1cn(-c2ccc(N3CCCC3)c(F)c2)c2c(F)c(F)c(F)cc2c1=O | 67.8 | 4223 | 38.1 | 67.3 | 3524 | 3278 | – | – | –
Cc1cccc(-n2c(-c3ccco3)n[nH]c2=S)c1 | 28.1 | 2623 | 22.6 | 25.0 | 2283 | 2124 | 34.7 | 25.5 | 25.7
O=C(Cc1cccc2ccccc12)Nc1ccc(-c2cc3ccccc3oc2=O)cc1 | – | · | – | 24.4 | · | 2296 | 23.9 | – | –
CC(=O)c1sc(NC(=O)C(C)C)nc1C | 81.0 | · | 83.2 | 58.7 | · | 3308 | 54.4 | 36.7 | 38.9
COc1cccc(Nc2nc(-c3sc(NC(=O)c4ccccc4)nc3C)cs2)c1 | – | · | 26.7 | – | · | – | 41.5 | 25.7 | –
O=C(c1cccs1)N(c1ccc(Br)cc1)C1C=CS(=O)(=O)C1 (stereo unspecified) | – | – | – | – | – | – | · | · | ·
CC(C)c1nc2sc3c(=O)[nH]c(=S)[nH]c3c2c2c1CCC2 | 32.9 | 2489 | – | 23.9 | 2640 | 2507 | 23.3 | – | –
Cc1cc(C(F)(F)F)n(-c2ccc(N)cc2)n1 | – | – | – | – | – | – | · | · | ·
COc1cc(CNc2ncn[nH]2)ccc1OCc1cccc(C)c1 | – | – | – | – | – | – | · | · | ·
O=C(Nc1nc(-c2nc3ccccc3s2)cs1)c1ccc(S(=O)(=O)N2CCOCC2)cc1 | – | · | – | – | · | – | · | · | ·
CCOC(=O)/C(C#N)=C\C=C1C=CN(C)C=C1 | 32 | · | – | 24 | · | – | – | – | –
Cn1cc(/C=N\O)nc2c(=O)n(-c3ccccc3)c(=O)nc1-2 | – | – | – | – | – | – | · | · | ·
CN(C)c1ccc(/C=C/c2ccncc2)cc1 | – | · | – | – | · | – | · | · | ·
COc1ccccc1C(=O)Nc1nnc(-c2ccco2)s1 | – | · | – | – | · | – | · | · | ·
COc1cccc(-c2cc3c(=O)n(-c4ccccc4)c(=S)[nH]c3s2)c1 | 30.8 | · | – | 23.3 | · | 1988 | – | – | –
Cc1ccc2[nH]c3c(=S)nc[nH]c3c2c1 | 38.0 | – | – | 23.2 | 2834 | 2733 | – | – | –
Cc1sccc1C1C(C#N)=C(N)SC(N)=C1C#N | 22.1 | · | 33.5 | – | · | – | – | – | –
Cc1ccc(C)c(-n2c3nc(=O)[nH]c(=O)c-3cc3cc([N+](=O)[O-])ccc32)c1 | – | – | 22.6 | – | – | – | – | – | –
Cc1ccccc1C(=O)Nc1nnc(-c2ccco2)s1 | – | 2497 | – | 24.2 | – | 2099 | 42.4 | 36.5 | 26.4
Cc1cccc(Cn2cc(SCC(=O)Nc3nccs3)c3ccccc32)c1 | – | · | – | – | · | – | · | · | ·
COC(=O)CN(n1cnnc1)S(=O)(=O)c1ccc(C)cc1 | – | · | – | – | · | – | · | · | ·
O=c1oc(-c2ccccc2F)nc2c1cnn2-c1ccccc1 | – | · | – | 22.9 | · | – | – | 24.5 | 27.3
O=C(c1cnn2c(C(F)F)cc(-c3ccccc3)nc12)N1CCCc2ccccc21 | – | · | – | – | · | – | · | · | ·
